This passage reports INHIBITION results from ChEMBL document CHEMBL4513216, “Probing the Open Global Health Chemical Diversity Library for Multistage-Active Starting Points for Next-Generation Antimalarials” (ACS Infect Dis, 2020).

The campaign covered roughly 69,000 compounds. About 8,600 (12%) showed an effect of 50% or more. The entries come from a sample that favours strong results as a whole.

The assay relates to Plasmodium berghei. In words: Screen against P. berghei liver stage (PbLuc), transformed with Luciferase, at 10uM. The assay is classed as functional, HepG2. Conditions: tested at 10 uM.
`CCC(C)[C@H](NC(=O)c1cc(F)ccc1-n1cnnn1)C(=O)OC` (some centres not stated): the INHIBITION is reported as 46.1%.
Turning to `COC(=O)c1ccc(CCn2cnc(C#N)n2)cc1`, the INHIBITION was 13.8%.
Then `COC(=O)Cn1c(=O)[nH]c2cn(-c3ccc(C)cc3)c(=O)n21`, with -1.04%; and `FC(F)Oc1ccccc1CNCc1cc(Br)c2c(c1)OCO2`, with 58.6%.
As to `Fc1ccc(-c2noc3c2CN(CC2CC2)CC3)cc1F`, the INHIBITION is 52.7%.
Then `CC(C)CCS(=O)(=O)N1CCCC(c2nncn2C(C)C)C1` (configuration not stated), with 44.9%.
Then `CCC(C(=O)Nc1ccc2cn(CC)nc2c1)N1CCCC1=O` (configuration not stated), with 54.5%.
Then `Cc1ccc2c(c1)CCC2NC(=O)N1CCC(C(N)=O)CC1` (configuration not stated), with 10.1%; and `O=C(c1ccno1)N1CCC2(CC1)C(=O)N(CC1CC1)c1ccccc12`, with 25.7%; and `Cc1ncccc1NC(=O)c1nc2c(n1C)CCN(C(=O)C1CC1)C2`, with 66.6%.
In the case of `O=C1CC2(CCSC2)C(=O)N1Cc1coc(-c2ccc(F)cc2)n1` (configuration not stated), the INHIBITION worked out at -19.7%.
With `O=C1CC[C@H](C(=O)N(CCc2ccccc2)C2CCOC2)N1` (some centres not stated) the figure was 55%.
With `CC(C)c1nc(C2CCCN2C(=O)c2ccc3nncn3c2)no1` (configuration not stated) the figure was 5.11%.
Take `CN1CCc2ccc(NCc3cccs3)cc2C1=O`: the INHIBITION amounted to -99.6%.
Then `Cc1cnn(C2CN(CCCOc3ccc(C#N)cc3)C2)c1`, with 49%.
With `CCC(CNC(=O)Nc1cnn(CC)c1)N1CCCC1` (configuration not stated) the figure was 39.5%; with `Cc1noc(C)c1CCC(=O)N1CCCN(Cc2cscn2)CC1`, -5.51%; with `Fc1cnc(N2CCOC3(CCN(Cc4cccs4)CC3)C2)nc1`, 48.4%.
With `O=C(NC1CCCCC1)N1CCC(n2cc3[nH]cccc-3c2=O)CC1` the figure was 36.5%; with `N#Cc1ccc(Cl)cc1N1CCC(OC2CCOCC2)CC1`, 35.2%.
`CCc1ncc(CNC2CC(=O)N(CCc3cccc(Cl)c3)C2)cn1` (configuration not stated): the INHIBITION is -11.5%.
Then `O=C(c1ccc(=O)[nH]n1)N1CCNCC1c1ccccc1` (configuration not stated), with 8.12%; and `CCc1noc(CCCC(=O)N2CCCC(c3ccn[nH]3)C2)n1` (configuration not stated), with 42.8%.
As to `CCN(CC)CC1CN(Cc2cccc(C#N)c2)Cc2nccn2C1` (configuration not stated), the INHIBITION was -16.9%.
Then `CC1(C)CN(C(=O)c2occc2COc2cccc(C#N)c2)CCO1`, with -10.8%; and `CC(C)n1ccc2c(C(=O)NC3CN4CCC3CC4)cccc21` (configuration not stated), with 50.8%.
With `COc1cc(CNCC(O)c2ccc(F)cc2F)cc2c1OCO2` (configuration not stated) the figure was 0.914%.
With `Cc1cc(C)c(C(=O)N[C@H](C(N)=O)c2ccccc2)c(=O)[nH]1` the figure was -31.4%; with `CC(C)n1ccc2ccc(C(=O)NC3CN4CCC3CC4)cc21` (configuration not stated), 58.2%.
As to `Cc1ccc(C(CNCc2cnn(C(C)C)c2)N2CCOCC2)s1` (configuration not stated), the INHIBITION is reported as -48.2%.
With `CC(C)n1ncc2cc(NC(=O)N3CCC(CO)CC3)cnc21` the figure was 29.7%.
Then `CN1CCN(C(=O)c2ncn3c2CN(C)S(=O)(=O)c2ccccc2-3)CC1`, with -79.8%; and `Cc1nc(C(=O)N2CCN(c3ccc(Cl)c(Cl)c3)CC2)cs1`, with 90.3%; and `CCN(CC)Cc1nc(Cc2cccc(C(F)(F)F)c2)no1`, with 26.7%.
With `Cn1ccnc1CN1CCN(CCOc2ccccc2C#N)CC1` the figure was 44.8%; with `COc1ccc(Cl)cc1-n1c(COC(C)C)n[nH]c1=O`, 26.4%.
Take `O=C(NCCNc1ncccn1)C1CC(=O)N(Cc2ccccn2)C1` (configuration not stated): the INHIBITION worked out at 50.5%.
With `COCCC1(C(=O)O)CCCN(CCOCc2ccccc2)C1` (configuration not stated) the figure was 27.9%; with `CCc1cc(CN2C[C@@H]3CC[C@H]2CN(C2Cc4ccccc4C2)C3)on1`, 57.1%.
Then `CC(Cn1ccnc1)NCc1cc(Br)c2c(c1)OCO2` (configuration not stated), with -7.72%.
For `CCN(C)S(=O)(=O)N1CCCC(c2cccc(C(=O)O)c2)C1` (configuration not stated), the INHIBITION stood at -5.38%.
With `Cc1ncsc1CN1C[C@@H]2COC[C@]2(C(=O)NC(C)C)C1` the figure was 18.6%.
Take `CC1(C)CN(C(=O)Nc2ccc(Cn3cccn3)cc2)CCO1`: the INHIBITION turned out to be 49.9%.
Then `CCCc1nc(C)c(CN2CC3(CCOC3)CCC2=O)s1` (configuration not stated), with 33.7%; and `CC[C@H](C)[C@@H](CO)NC(C)Cc1ccc(F)cc1` (some centres not stated), with 8.24%; and `CC(C)c1nc(CC(=O)Nc2cnccc2O)cs1`, with 29.4%.
With `Cc1cccc(C(C(=O)NCc2cc(C)[nH]n2)N(C)C)c1` (configuration not stated) the figure was 3.69%; with `O=C1CC(NS(=O)(=O)c2ccc(F)c(Cl)c2)CN1` (configuration not stated), -6.67%.
Turning to `NC(=O)NC(CC(=O)NCCc1cccc(F)c1)c1ccccc1` (configuration not stated), the INHIBITION turned out to be 20.5%.
Then `O=C(NCc1ccco1)N1CCC(n2cc(-c3ccccn3)nn2)CC1`, with 65.6%; and `COCC1CN(C(=O)Nc2ccc(Cl)cc2Cl)CCO1` (configuration not stated), with 6.85%.
Then `CCOC(=O)[C@]12CCCN(Cc3cccs3)C[C@H]1CN(CCOC)C2`, with 33.5%.
In the case of `Cc1nn(C)cc1-c1ccnc(N(C)Cc2cnn(C)c2)n1`, the INHIBITION worked out at 74.5%.
For `COC1(CNC(=O)NCCc2ccccc2)CCSC1` (configuration not stated), the INHIBITION worked out at 8.31%.
`NC(=O)CN1CCCC(C(=O)N2CCC(O)(c3ccccc3)CC2)C1` (configuration not stated): the INHIBITION stood at 58.3%.
Then `N#CC1(c2ccccc2)CCN(C(=O)C2CCCN(CC(N)=O)C2)CC1` (configuration not stated), with 61%.
For `NC(=O)C(NC1CCN(CC2CCCCC2)CC1)c1ccc(F)cc1` (configuration not stated), the INHIBITION is reported as -55.1%.
With `Cc1cc(CN2CCN(C(=O)NCc3ccco3)CC2)no1` the figure was 31.2%; with `COc1ccccc1C1(O)CCCN(C(=O)c2ccnn2C(C)C)C1` (configuration not stated), -24.4%.
`O=C(NCCn1ccnc1)N1CCN(Cc2ccco2)CC1`: the INHIBITION is -37.7%.
With `Cc1ccc(CN(Cc2cc(C)no2)C2CC2)cc1` the figure was 53.2%.
With `CC1CCCN(c2nccn3c(=O)[nH]nc23)C1` (configuration not stated) the figure was 17.6%; with `CN(C)CC1(O)CCN(C(=O)Cc2ccc(Cl)c(Cl)c2)C1` (configuration not stated), 39.1%.
Then `O=C(CSc1nnc(N2CCNCC2)s1)Nc1ccccc1`, with 59.2%; and `Cc1cnn(CC2CCCN2C(=O)c2ccc3c(c2)nnn3C)c1` (configuration not stated), with 23.2%; and `C[C@]1(O)CCN(Cc2ncccc2F)C[C@@H]1Oc1ccccc1`, with -11.7%.
With `NC(c1ccccc1)c1ccc(OC(F)F)cc1` (configuration not stated), the INHIBITION was 29.3%.
With `COCCOc1ccc(NC(=O)C2CC(=O)N(CC3CC3)C2)cn1` (configuration not stated) the figure was 4.71%; with `Cc1nn(C)c2c(NCc3ccccn3)ncnc12`, 42.1%; with `COCCN(C)CC(=O)N1CCCC2(CCC(=O)N(CC3CC3)C2)C1` (configuration not stated), 29.4%.
Then `Cc1nc(C)n(CCC(=O)NCC2CCCOC2)n1` (configuration not stated), with 26.55%; and `Cc1noc(C(C)N2CCN(Cc3nnc(C4CC4)o3)CC2)n1` (configuration not stated), with -19.6%.
With `COCCn1cc(C(=O)Nc2nc3c(s2)CCC3)c2ccccc21` the figure was 45.5%.
Take `COC[C@]1(O)CCN(c2cc(OC)ncn2)CC1(C)C`: the INHIBITION was -31.7%.
Then `CCC(C)[C@H](NC(=O)c1ccc(F)cc1-n1cnnn1)C(=O)OC` (some centres not stated), with 51.3%.
With `COc1cccc(C(C)Nc2ncnc3c2NC(=O)CN3)c1` (configuration not stated) the figure was 45.8%; with `c1ccc(OCc2noc(CN3CCC(N4CCSCC4)CC3)n2)cc1`, 79.5%; with `COc1cccc(OC)c1OCCn1c(C)c(C)oc1=O`, 22.5%.
Consider `O=C(c1ccco1)N1CCC(n2cc(-c3ccsc3)nn2)CC1`, for which the INHIBITION is listed as 31.2%.
On to `O=C(c1ccc2nncn2c1)N1CCCC1c1noc(C2CC2)n1` (configuration not stated), for which the INHIBITION is 15.1%.
In the case of `COc1cc(-c2nc3c([nH]2)CCCNC3=O)cc(OC)c1OC`, the INHIBITION came to -34.8%.
`O=C1CCc2cc(NC(=O)C3CCCN3c3nccs3)ccc2N1` (configuration not stated): the INHIBITION worked out at 24.3165%.
With `COCCC1(C(=O)O)CCCN(CCc2ccccc2)C1` (configuration not stated) the figure was 31.6%; with `Cc1ccc(CN2C[C@@H]3COC[C@H](NS(C)(=O)=O)[C@@H]3C2)s1`, -1.36%; with `O=C([C@H]1CC[C@@H]2[C@@H](CCN2c2ncccn2)O1)N1CCCCO1`, -13.2%.
With `Nc1ncc(CN2CCC(O)(c3ccccc3F)CC2)cn1` the figure was 31.5%; with `CN1[C@H](CN2CCCC2)C[C@@H]2CN(C(=O)Cc3ccsc3)CC[C@@H]21`, -8.51%; with `CCOC(=O)[C@]12CCCN(Cc3ccsc3)C[C@H]1CN(CCOC)C2`, -74.6%.
Then `COCC(=O)Nc1ccc(Oc2ccsc2C(=O)O)cc1`, with 49.1%; and `Cc1noc(C)c1CCC(=O)N1CCN(Cc2cscn2)CC1`, with 1.7%; and `Cc1cnn(CC2CCCN2CCCS(C)(=O)=O)c1` (configuration not stated), with 13.3%.
For `CCN(CC)S(=O)(=O)N1CCCC(c2ccc(C(=O)O)cc2)C1` (configuration not stated), the INHIBITION came to 36.8%.
Then `CC(NCCN1CCN(C(=O)C2CCCC2)CC1)c1cnn(C)c1` (configuration not stated), with 17.1%; and `O=C(O)c1cc(S(=O)(=O)Nc2ccc(F)cc2Cl)cc2c1OCCO2`, with 23.5%.
With `Cc1cccc(CNC2CC(=O)N(CCc3cccc(Cl)c3)C2)n1` (configuration not stated), the INHIBITION came to -13%.
Then `Cc1nc(NCc2cccnc2)c2c(n1)c(C)nn2C`, with 1.81%.
Consider `CC(NC(=O)c1ccc(Cl)cc1)c1nnc(SCC(N)=O)n1C` (configuration not stated), for which the INHIBITION is listed as 12.315%.
With `CCC(NC(=O)c1c(C(=O)O)cnn1C)c1ccc(C)cc1C` (configuration not stated) the figure was 15.9%; with `O=S1(=O)NC2(CCCN(Cc3ccc(Cl)cc3)C2)COc2ccccc21` (configuration not stated), 27.5%; with `CC(C)c1nc(C2CCCN(C(=O)CCn3ccnc3)C2)no1` (configuration not stated), 56.1%.
As for `FC(F)Oc1ccc(CNCc2cc(Br)c3c(c2)OCO3)cc1`, the INHIBITION was 80.8%.
Then `CCC(N)C(=O)N1CCC(OCc2ccc(Cl)c(Cl)c2)CC1` (configuration not stated), with 47.7%; and `N#CC1(c2ccccc2)CCN(C(=O)C2CCCN(C(N)=O)C2)CC1` (configuration not stated), with 30.5%.
With `Cc1cnc(N2CCC3(CC2)CN(Cc2cccs2)CCO3)nc1` the figure was 58.3%; with `Cc1cnn(CC2CCCN2Cc2coc(-c3ccc(F)cc3)n2)c1` (configuration not stated), 69.7%; with `O=S(=O)(CCCN1CCc2c(ncn2C2CC2)C1)c1ccccc1`, -27.5%.
With `Cc1ncc(CN)c(-c2cn(C)c3ccccc23)n1` the figure was 9.05%.
